Screening data as filed in PubChem BioAssay.
Mito fusion yeast: qHTS Assay for Small Molecule Inhibitors of Mitochondrial Division or Activators of Mitochondrial Fusion | AID 485298, 2010 | S. cerevisiae fusion-defective mutant growth rescue, CellTiterGlo 48 h | Potency, µM (top dose mostly 46.1 µM), without a hit: at the highest dose growth rescue (activation), actives largely listed as activators | 320,000 tested, 0.23% active; note: potency is the fitted concentration of half-maximal effect; % of control where 0% means no effect; nearly all actives have a fitted effect of over 45% in size
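Temperature-sensitive fusion-defective S. cerevisiae (e.g. fzo1-1, mgm1-5) were grown with compound in YPEG medium (3% ethanol, 3% glycerol) for 48 hours at 37C. Growth rescue was measured as viability by CellTiterGlo luminescence after 10 minutes at ambient.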
B2AR arrestin: qHTS assay of beta-arrestin-biased ligands of beta2-adrenergic receptor; beta-arrestin recruitment to beta2AR, cell-based reporter; Potency, µM (top dose mostly 46.1 µM), without a hit: at the top dose activation, usual class: activators; 330,000 tested, 0.02% active;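 note: potency is the fitted concentration of half-maximal effect; 0% = DMSO controls and full agonism = EC100 isoproterenol or metaproterenol; nearly all actives have a fitted effect of over 65% in size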
Giardia kill: Small Molecules that selectively kill Giardia lamblia: qHTS. Giardia lamblia trophozoite viability. activity change, % at 7.66 µM, hits read low. 340,000 tested, 0.15% active; in the data active = activity change below about -80%; inconclusive = between about -30% and that limit;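 note: parasites exposed to compound for two days anaerobically before the ATP read; % is set by controls: 0 for no effect and ±100 for the full control effect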
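Giardia lamblia trophozoites (100 cells/well) were incubated with compounds for 48 h at 37 deg C under anaerobic conditions. Viability was read as ATP content by one-step luminescence after 15-30 min at room temperature.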
ClpP mod: qHTS Assay for Activators of ClpP | purified B. subtilis ClpP, FRET peptide cleavage, 20 min | 340,000 tested, 1.9% active | ATP-dependent Clp protease proteolytic subunit (Bacillus subtilis (strain 168)), P80244 | AID 651965, 2013 | Potency, µM (doses to about 57.5 µM), without a hit: at the highest dose activity change, negative = active; active = well fitted falling curve with a large enough effect; inconclusive = small, poorly fitted or top-dose-only effect; inactive = no such curve, though single readings can be large or run the other way; note: potency is the fitted concentration of half-maximal effect; the source files actives as falling curves though it sought activators and does not explain the sign; nearly all actives have a fitted effect of over 65% in size
Target sequence (P80244 whole entry, looked up): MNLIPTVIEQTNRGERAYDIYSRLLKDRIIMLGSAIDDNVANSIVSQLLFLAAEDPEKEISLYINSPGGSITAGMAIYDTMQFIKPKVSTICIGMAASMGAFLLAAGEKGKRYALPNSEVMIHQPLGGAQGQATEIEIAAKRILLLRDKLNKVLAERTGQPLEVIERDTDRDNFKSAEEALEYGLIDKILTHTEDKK
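ClpP 10 microg/mL final, pH 8 Tris/KCl buffer with BSA, glycerol, Tween-20; compound pinned in; FRET-FV substrate; RT 20 min; Ex320/Em430; ΔFRET vs ADEP 5.8 microM, DMSO, no enzyme.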
uPA generation: qHTS for Inhibitors of Cell Surface uPA Generation; AID 540303, 2011; Potency, µM (doses to about 38.3 µM), for inactives: top-dose activity change, negative = inhibition, hits mostly inhibitors; cell surface uPA generation assay, qHTS; 330,000 tested, 0.31% active; active = well fitted inhibition curve with a large enough effect; inconclusive = small, poorly fitted or top-dose-only effect; inactive = no such curve, though single readings can be large or run the other way; tested in mouse RAW 264.7 cells; note: potency is the fitted concentration of half-maximal effect; % is set by controls: 0 for no effect and ±100 for the full control effect; nearly all actives have a fitted effect of over 55% in size
p53 reactivator: qHTS assay for re-activators of p53 using a Luc reporter; AID 504706, 2011; 320,000 tested, 0.063% active; H1299 p53-A138V BP100-luciferase reporter, luminescence, 24 h; Potency, µM (series often up to 92.2 µM), for the others: at the highest dose activity change, positive = activation, actives largely listed as activators; note: potency is the fitted concentration of half-maximal effect; % of control where 0% means no effect; nearly all actives have a fitted effect of over 45% in size
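p53-null H1299 cells stably carrying temperature-sensitive p53-A138V and a BP100-luciferase reporter were pinned with compounds (4-point, 1:5 series) and held 24 hrs at 37 deg C. Luminescence was read 10 min after detection reagent.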
* marks the source's active call; other numbers are inactive results; u = inconclusive; x = no result shown; ! = not active in a repeat. Compounds with a hit are over-represented: about 2.1% of the library has one in this group of screens. Unless noted, calls come from the whole dose curve; as a rule, active = well fitted curve in the direction sought with a large enough effect; inconclusive = small, poorly fitted or top-dose-only effect, or another doubt; inactive = no such curve, though single readings can be large; an effect the other way counts as inactive or inconclusive.

SMILES	Mito fusion yeast	B2AR arrestin	Giardia kill	ClpP mod	uPA generation	p53 reactivator
N#Cc1nc(-c2ccc(F)cc2)oc1NCc1cccc2c1OCO2	14%	0%	10	4%	-1%	8%
O=C(NNC(=O)c1ccccc1OCc1ccc(F)cc1)c1ccccc1O	-10%	0%	-8	-4%	u	u
Cc1ccc(Nc2c(-c3c[nH]c4ccccc34)nc3ccccn23)cc1	x	x	x	4%	x	x
O=C(Cn1c(=O)c(CNc2ccccc2)cc2cc3c(cc21)OCCO3)Nc1ccccc1Cl	x	x	2	6%	x	x
O=C1C(c2ccc(F)cc2)N(CCc2ccccc2)C(=O)CN1C1CCCCCC1 (configuration not stated)	x	x	x	0%	x	x
CCN(CC)c1ccc(C(=O)NCc2ccc3c(c2)CCN3C(=O)c2ccc(F)cc2)cc1	x	x	x	2%	x	x
C[C@]12CC[C@@H]3c4ccc(O)cc4CC[C@H]3[C@@H]1CC[C@@H]2O	23µM*!	0%	-2	-1%	-24%	9%
CC1=C(C(=O)Nc2ccccc2)C(c2ccncc2)n2nc(SCc3ccccc3Cl)nc2N1 (configuration not stated)	x	x	x	-19%	x	x
OCCCNc1nc(-c2ccc(Cl)cc2)nnc1-c1ccc(Br)cc1	13µM*	-1%	-5	-2%	-6%	-10%
CCCCCC(=O)Nc1ccc2oc(-c3cccnc3)nc2c1	-8%	0%	5	16µM*	1%	6%
CS(=O)(=O)c1ccc2nc(NC(=O)c3ccco3)sc2c1	9%	0%	-15	-11%	10µM*	u
CC(=O)Nc1ccc(S(=O)(=O)c2c(N)n(CCN3CCOCC3)c3nc4ccccc4nc23)cc1	-1%	0%	-2	32µM*	0%	-2%
COCCNc1ncnc2c1cnn2-c1ccc(Cl)cc1	5%	0%	12	22µM*	-4%	x
COCCNc1nc(CSc2ccccc2)nc2sc(C)c(C)c12	15%	0%	u	28µM*	6%	-31%
CCNC(=O)C(=O)N/N=C/c1cc([N+](=O)[O-])ccc1O	22µM*	0%	13	x	5%	-2%
CCCCNc1nc(Oc2ccc(=O)n(-c3ccccc3)n2)nc(N(C)C)n1	x	x	x	0%	x	x
O=C(O)c1ccc(N(c2ccccc2)c2ccccc2)cc1	-1%	0%	14	16µM*	-4%	-10%
Nc1ccc2oc(-c3ccccn3)nc2c1	-4%	0%	-2	-5%	-2%	u
O=C(NN1C(=O)NC2(CCCCC2)C1=O)c1cc2cc(Cl)ccc2o1	x	-1%	22	-2%	-1%	-1%
CN(C)c1ccc(/C=C/c2cc3ccccc3c[n+]2C)cc1	x	x	x	-2%	x	x
CN(c1ccc(C(=O)NCCSCc2ccc(Cl)cc2)cc1)S(=O)(=O)c1ccccc1	8%	0%	-22	28µM*	-3%	0%
COc1cc(-c2cc(-c3ccccc3)nc(SCC(=O)Nc3nccs3)c2C#N)cc(OC)c1OC	3%	0%	12	25µM*	1%	-5%
Cc1ccccc1CSc1ncc(Cl)c(C(=O)Nc2nc3ccc(F)cc3s2)n1	x	x	x	-4%	x	x
Cc1ccc(S(=O)(=O)NCC(=O)OCC(=O)Nc2cccc(S(=O)(=O)NC3=NCCCCC3)c2)cc1	8%	0%	4	25µM*	7%	-1%
CCc1ccc(Nc2nc(-c3cc4cccc(OC)c4oc3=O)c(CC)s2)cc1	x	x	x	0%	x	x
O=C(O)C1Cc2[nH]cnc2C(c2cccc([N+](=O)[O-])c2)N1 (configuration not stated)	-8%	0%	8	1%	-12%	-1%
Cc1ccc(NC(=O)CSc2ncc3c(n2)-c2ccccc2N(C)S3(=O)=O)c(Cl)c1	x	x	x	27%	x	x
